# Bioassay records deposited in PubChem by several laboratories.
# HePTP inh – inhibitors of human HePTP phosphatase | P35236 | 0.64% of 110,000 active | inhibition, % at 20 µM | recombinant HePTP phosphatase activity, OD absorbance; in the data active = inhibition above about 50%
# D1 mod – D1 dopamine receptor (human) allosteric modulation. P21728. HEK293 D1, CRE-luciferase, dopamine EC30 potentiation; actives deviate in either direction. B-score at 10 µM. 5.9% of 58,000 active;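 active = luminescence count or its row- and column-corrected plate score outside the 99.7% band of the plate's sample wells, on either side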
# Calb biofilm kill – kills Candida albicans biofilms; AID 834; C. albicans biofilm + clotrimazole, Alamar Blue; inhibition, % at 6 µM; 0.14% of 85,000 active;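 active = inhibition above 20%; inactive = inhibition below 20%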;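 also: preformed 24 hr biofilms exposed to compound for 48 hr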
# DAT uptake mod – changed human dopamine transporter uptake under cocaine IC80; Q01959; 1.3% of 110,000 active; B-score at 10 µM; LLC-PK1 hDAT cells, [14C]-dopamine uptake with cocaine IC80; actives deviate in either direction; AID 449768;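 active = Z score or B-score, a plate-position-corrected score, falls beyond the plate's 99.7% confidence bounds, in either direction; inactive = both scores lie inside the 99.7% bounds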
# Target sequence (Q01959 whole entry, looked up): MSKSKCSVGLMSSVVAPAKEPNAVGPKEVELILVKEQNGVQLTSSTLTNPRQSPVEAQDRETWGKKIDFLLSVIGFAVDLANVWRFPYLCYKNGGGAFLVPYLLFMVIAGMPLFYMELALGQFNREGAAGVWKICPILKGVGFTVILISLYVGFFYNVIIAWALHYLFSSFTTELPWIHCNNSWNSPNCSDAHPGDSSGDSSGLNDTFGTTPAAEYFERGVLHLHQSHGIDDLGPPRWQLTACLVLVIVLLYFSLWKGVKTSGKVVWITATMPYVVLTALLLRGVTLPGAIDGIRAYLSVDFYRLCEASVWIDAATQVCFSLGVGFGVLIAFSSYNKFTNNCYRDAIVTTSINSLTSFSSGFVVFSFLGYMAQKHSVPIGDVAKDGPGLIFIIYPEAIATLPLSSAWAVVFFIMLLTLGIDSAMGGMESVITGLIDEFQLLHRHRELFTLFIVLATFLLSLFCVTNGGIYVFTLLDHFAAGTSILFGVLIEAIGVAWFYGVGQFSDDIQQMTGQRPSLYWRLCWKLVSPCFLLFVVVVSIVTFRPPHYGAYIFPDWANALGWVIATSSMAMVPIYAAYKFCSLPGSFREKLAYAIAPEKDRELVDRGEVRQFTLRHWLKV
# PLAP act – human PLAP activation. activation fold at 20 µM. purified PLAP enzyme, luminescent substrate read-out; stronger effect = higher value. AID 696. 1.2% of 96,000 active; in the data active = activation fold above about 2
# TNAP act mid DEA – human TNAP activation, intermediate phosphate acceptor | AID 813 | P05186 | purified TNAP, CDP-star luminescence, 100 mM DEA, 30 min; stronger effect = higher value; scale: 0 levamisole-inhibited, 1 vehicle-only enzyme | activation factor at 20 µM | 64,000 tested, under 10 active;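 active = activation factor of at least 2 at 20 µM, relative to controls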
# D1 PAM confirm – confirmation of human D1 dopamine receptor allosteric modulators. luminescence at 10 µM. HEK293 D1 CRE-luciferase, dopamine EC30 potentiation; stronger effect = higher value. 88% of 2,200 active. shares compounds with D1 mod;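 active = luminescence in either of two replicates above the same-plate mean plus 3 SD of the low-dose dopamine control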
# D1 ag no DA – D1 (human) signaling in absence of dopamine; shares compounds with D1 mod; HEK293 D1 CRE-luciferase, luminescence, no dopamine; stronger effect = higher value; luminescence at 10 µM; 0.8% of 1,900 active; in the data active = luminescence above about 3900
# Isoprot counter – counter-screen for D1 modulators: isoproterenol response in HEK293 cells. shares compounds with D1 mod. HEK293 D1 CRE-luciferase, isoproterenol EC30 counter-screen; stronger effect = higher value. luminescence at 10 µM. 63% of 2,200 active;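 active = luminescence in either replicate above plate mean of wells with a partly effective reference agonist dose plus 3 SD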;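 also: isoproterenol raises cAMP through native beta-adrenoceptor Gs so signal bypasses D1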
# Numbers stand for hits; – = inactive; · = no result given. This excerpt belongs to a sample that is enriched for hits.
SMILES,HePTP inh,D1 mod,Calb biofilm kill,DAT uptake mod,PLAP act,TNAP act mid DEA,D1 PAM confirm,D1 ag no DA,Isoprot counter
O=C1/C(=C\C=C\c2ccccc2)SC(=S)N1Cc1ccc(Cl)c(Cl)c1,–,·,·,·,·,·,·,·,·
O=C(CN1CCN(c2ccccn2)CC1)Nc1ccc(Cl)c(C(F)(F)F)c1,–,5.5,–,–,–,–,–,–,–
CSc1c(C#N)c(N)c(C#N)c2c1COC(C)(C)C2,–,25,–,–,·,–,28108,–,6432
CCN(CC)CCCNC(=O)C1c2cc(OC)c(OC)cc2C(=O)N(C)C1c1cccs1 (stereo not drawn),·,·,–,–,–,·,·,·,·
COc1ccc(C(=O)Nc2ccc([N+](=O)[O-])cc2Cl)c(OC)c1,–,·,·,·,·,·,·,·,·
COc1ccc(CC(=O)N2CCN=C2SC)cc1,–,11,–,–,–,–,15276,–,3544
N#Cc1c(N)nc2c(c1-c1ccc(F)cc1)CCCCC2,–,·,·,·,·,·,·,·,·
COc1cc(-c2nn3c(Cc4ccccc4)nnc3s2)cc(OC)c1OC,–,4,–,–,–,–,9884,–,6328
COC(=O)c1ccccc1NC(=O)CN1CCN(C(=O)c2ccco2)CC1,–,3.2,–,–,–,–,–,–,–
CCOc1cc(C2C(C(=O)OCCSCC)=C(C)NC3=C2C(=O)CC(c2ccc(Cl)cc2)C3)cc(Cl)c1O (stereo not drawn),–,·,·,·,·,·,·,·,·
COc1cc(OC)cc(C(=O)Nn2cc(C(=O)N3CCN(C)CC3)c3ccccc3c2=O)c1,–,2.91,–,–,–,–,5944,–,–
CCOC(=O)c1ccc(N2CN=C3SCC(=O)N3C2)cc1,–,3.07,–,–,–,–,5848,–,–
CCCOc1ccc(C(=O)Nc2ccc3ccccc3c2)cc1,–,·,·,·,·,·,·,·,·
Cc1c(S(=O)(=O)Nc2cccc(Cl)c2)c(=O)n(C)c(=O)n1C,–,2.7,–,–,–,–,–,–,–
Cn1c(O)c(C=NCC2(C)CC(O)CC(C)(C)C2)c(=O)n(C)c1=S (stereo not drawn),–,·,·,·,·,·,·,·,·
C/C(=N\Nc1cc(-n2nc(C)cc2C)nc(C)n1)c1ccc(C)cc1,–,·,·,·,·,·,·,·,·
Cc1csc2nc(CNC(=O)C3CCCCC3)cn12,–,2.99,–,–,–,–,–,–,–
COc1ccc(N2CCN(c3nc(NCCc4ccc(OC)c(OC)c4)nc(OC)n3)CC2)cc1,–,2.8,–,–,–,–,11472,–,3388
CSc1ccc(C2C(C#N)=C(N)N(c3ccccc3)C3=C2C(=O)CCC3)cc1 (stereo not drawn),–,2.6,–,–,–,–,10676,–,–
Oc1ccc(O)c(-c2csc(NN=C(c3ccccc3)c3ccccc3)n2)c1,–,·,·,·,·,·,·,·,·
CCCCCCCCCCn1c2c(c(=N)c3c1CCC3)CCC2,·,·,–,–,–,·,·,·,·
CCCCn1c2nc3ccccc3nc2c2c(=O)n(C(C)CC)cnc21 (stereo not drawn),–,10,–,–,–,–,11776,–,–
CCN(CC)c1ccc(/C=N/NC(=O)c2cc(Br)ccc2O)c(O)c1,–,·,·,·,·,·,·,·,·
O=C(Cn1c(NCCO)nc2ccccc21)c1ccc(Cl)cc1,–,–,–,–,–,–,·,·,·
COc1ccccc1-c1nnc(SCC(=O)Nc2nc(-c3ccccc3)cs2)n1C,–,2.9,–,–,–,–,–,–,–
SMILES,HePTP inh,D1 mod,Calb biofilm kill,DAT uptake mod,PLAP act,TNAP act mid DEA,D1 PAM confirm,D1 ag no DA,Isoprot counter
CCOC(=O)c1c(N)c(C#N)c2n1CCCCC2,–,11,–,–,–,–,10284,–,3312
CCC1S/C(=C(\C#N)C(N)=O)N(c2ccc(F)cc2)C1=O (stereo not drawn),–,5,–,–,–,–,9908,·,2824
O=C(/C(=C\c1ccc([N+](=O)[O-])cc1)n1cncn1)c1ccc(Cl)cc1Cl,–,·,·,·,·,·,·,·,·
Cn1c(=O)[nH]c(=O)c2c1nc(Sc1ncccn1)n2CCCc1ccccc1,–,9.62,–,–,–,–,18924,–,5548
CC1CN(c2ncnc3c2oc2ccccc23)CC(C)O1 (stereo not drawn),–,5.6,–,–,–,–,12424,–,3752
O=C1N(CN2CCN(c3cccc(Cl)c3)CC2)c2ccccc2C12OCCCO2,–,2.4,·,–,–,–,3096,–,–
COc1cccc(NC(=O)CN(c2ccc(C)cc2)S(=O)(=O)c2ccc(SC)cc2)c1,–,·,·,·,·,·,·,·,·
COc1ccc2c(c1)C1=C(CC2)C(c2ccc(N(C)C)cc2)NC(=S)N1 (stereo not drawn),–,·,·,·,·,·,·,·,·
CCCCSc1nnc2c(n1)OC(c1ccc(O)cc1)Nc1ccccc1-2 (stereo not drawn),–,·,·,·,·,·,·,·,·
Cc1sc2ncnc(SCC(=O)N3CCCC3)c2c1C,–,2.3,–,–,–,–,7900,–,–
COC(=O)C(C#N)c1nc2ccccc2nc1N1CCCC1 (stereo not drawn),–,5.48,–,–,–,–,9832,·,2676
O=C(Nc1ccc(Cl)cc1Cl)c1nc2nc(-c3ccccc3)cc(C(F)(F)F)n2n1,–,·,·,·,·,·,·,·,·
COc1ccc(/C=C2\C=C(c3ccc(Cl)cc3)OC2=O)c(OC)c1,–,·,·,·,·,·,·,·,·
CCCCOc1ccc(C(C)=O)cc1CSc1nc(O)cc(=O)[nH]1,–,·,·,·,·,·,·,·,·
CC1(C)Cc2c(sc3c2c(=N)n(Cc2ccco2)c(=O)n3CC(=O)Nc2cccc(Cl)c2)CO1,–,–,–,–,–,–,·,·,·
Cc1nc(SCC(=O)Nc2c(C)n(C)n(-c3ccccc3)c2=O)[nH]c(=O)c1C,·,·,–,–,·,·,·,·,·
Cc1c(NC(=O)c2cn3c4c(c(N5CCN(C)CC5)c(F)cc4c2=O)OCN3C)c(=O)n(-c2ccccc2)n1C,–,·,·,·,·,·,·,·,·
Cc1ccc(N=Cc2ccc(O)c(O)c2)c(C)c1,–,·,·,·,·,·,·,·,·
CCOc1ccccc1NC(=O)COc1ccc2ccccc2c1,–,·,·,·,·,·,·,·,·
CCOC(=O)N1CCN(C(=O)CN(c2cccc(C)c2)S(=O)(=O)c2ccc(C)cc2)CC1,–,–,–,–,–,–,·,·,·
N#Cc1c(-c2ccccc2)nc(N2CCCCCC2)[nH]c1=O,–,13,–,–,–,–,26112,–,3736
CCN(CC)CCNC(=O)C12CC3CC(CC(C3)C1)C2,–,·,–,–,–,·,·,·,·
CCOC(=O)c1c(NC(=O)CSc2nnc(-c3cccnc3)o2)sc(C(C)=O)c1C,–,4.04,–,–,–,–,6332,–,3396
CN(C)NC(=O)c1cccc2c1-c1ccc(I)cc1C2,–,·,·,·,·,·,·,·,·
CC(Oc1ccc(Cl)cc1Cl)C(=O)NCc1ccncc1 (stereo not drawn),–,6.7,–,–,–,–,14184,–,3668
CN(c1ccc(C(=O)N2CCCCC2)cc1)S(=O)(=O)c1ccccc1,–,–,–,–,–,–,·,·,·
CCCSc1oc(-c2ccco2)nc1S(=O)(=O)c1ccccc1,–,17.1,–,–,–,–,14944,–,4752
O=C(Nc1ccccc1Oc1ccccc1)c1cnccn1,–,4.1,–,–,–,–,9216,–,–
